An excerpt weighted towards active compounds, which were near 4% of everything screened.
ADAM10 inh: inhibits human ADAM10 | O14672 | recombinant ADAM10, EDANS/DABCYL FRET peptide cleavage, 3 h | inhibition, % at 7 µM | actives 0.62% (n = 370,000) | AID 720582;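 active = inhibition above a per-campaign cutoff equal to the mean of compounds falling between control-based bounds plus 3 SD, cut at about 20% in these data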;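 also: 0% = DMSO wells while the 100% control is not disclosed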
FAS TE block: blocks the thioesterase domain of human fatty acid synthase; recombinant FAS-TE, OMFH fluorogenic substrate, fluorescence endpoint; inhibition, % at 15 µM; actives 0.67% (n = 360,000);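 active = compounds whose normalised, plate-corrected inhibition of enzyme fluorescence in the single-dose primary screen is 50% or more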;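 also: 0% = DMSO with enzyme and 100% = substrate without enzyme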
ADAM17 inh: inhibits human ADAM17. P78536. recombinant ADAM17, EDANS/DABCYL FRET peptide cleavage. inhibition, % at 6.95 µM. actives 0.83% (n = 370,000). AID 720648;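 active = inhibition above the mean of compounds lying between control limits plus 3 SD, set per campaign, cut at about 8.5% in these data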;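 also: 0% = DMSO-only wells as the low control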
NR3A LBD binder: modulators (binders) of human NR3A ligand-binding domain; NR3A LBD differential scanning fluorimetry, Tm shift; 0% = protein alone, 100% = glycine-bound protein; Tm shift relative to glycine control, % at 25 µM; actives 2.5% (n = 340,000); AID 1259313;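 active = melting temperature shift of at least 10% of the positive control shift, at one fixed dose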
aDG glyco up: alpha-DG glycosylation activation; Pro5-aDG cells, alpha-DG glycosylation AlphaScreen (IIH6); 0% Pro5, 100% B10-LARGE cell signal; activation, % at 10 µM; actives 0.22% (n = 360,000); AID 624168;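 active = activation of at least 8% versus controls, or a plate z-score of at least 8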;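 also: Pro5 are CHO cells carrying HIG-tagged alpha-DG that lacks glycosylation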
ADAM10 ctr: inhibits human ADAM10 in ADAM17 exosite counter-screen; shares compounds with ADAM17 inh; actives 47% (n = 2,900); inhibition, % at 6.95 µM; AID 743256; recombinant ADAM10, EDANS/DABCYL FRET peptide cleavage, 3 h;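 active = mean inhibition over the triplicate runs exceeds the activity threshold set in the earlier primary screen, cut at about 20% in these data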;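 also: 0% = DMSO wells and 100% = marimastat wells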
ADAM17 confirm: human ADAM17 inhibition, confirmation; shares compounds with ADAM17 inh; recombinant ADAM17, EDANS/DABCYL QFRET peptide cleavage; inhibition, % at 6.95 µM; actives 65% (n = 2,900);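 active = mean inhibition across replicates above the hit cutoff set in the primary screen, cut at about 8.5% in these data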;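 also: 0% = DMSO wells and 100% = marimastat wells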
Starred values were filed as active, the others as inactive; i = inactive; . = no result given.

SMILES	ADAM10 inh	FAS TE block	ADAM17 inh	NR3A LBD binder	aDG glyco up	ADAM10 ctr	ADAM17 confirm
O=c1c2c(-c3ccc(Cl)cc3)csc2ncn1/N=C/c1cccc([N+](=O)[O-])c1O	-3	8	-2	-1	0	.	.
CC(Oc1ccc(Cl)cc1Cl)C(=O)Nc1ccc(O)cc1 (stereo not given)	6	8	8.8*	-6	0	5	6
O=C(CNC(=O)c1ccccc1Cl)NC1CCN(Cc2ccccc2)CC1	-8	-2	2	1	0	.	.
Nc1nnc(SCC(=O)OCC(=O)Nc2ccccc2F)s1	-6	-3	-2	1	0	.	.
C[C@H]1CN(c2ccc(Br)cc2)C(=O)[C@@H]1CC(=O)Nc1ccccc1	9	8	11*	.	0	7	6
C=CCn1c(SCC(=O)Nc2cccnc2Cl)nnc1-c1ccc(Cl)cc1	-4	-3	-5	-1	0	.	.
COC(=O)CCC(=O)Nc1cc(Cl)cc(Cl)c1	4	-9	1	1	0	.	.
Cc1ccc(-n2nnnc2SCC(=O)Nc2ccccc2-c2ccccc2)cc1C	10	25	9.0*	-18	0	26*	15*
C/C(=N\NC(=O)C(NC(=O)c1ccccc1)C(C)C)c1ccccc1 (stereo not given)	1	-3	-1	0	0	.	.
CCCn1c(=O)[nH]c2ccccc21	6	-6	2	1	0	.	.
Cc1ccc(CNC(=O)CSc2nc3ccsc3c(=O)n2Cc2ccc(C(=O)O)cc2)cc1	-7	-8	-4	0	0	.	.
CCCCN1CC(O)=C(c2nc3ccccc3[nH]2)C1=N	5	0	0	0	0	.	.
CCN(CC)S(=O)(=O)c1ccc2c(c1)nc(CCC(=O)Nc1ccc3c(c1)OCO3)n2CC	2	-2	8.9*	-4	0	-1	3
COc1ccccc1CNC(=O)CSc1nc(N)c(C#N)c(-c2cccs2)c1C#N	-8	4	-1	-15	0	.	.
O=C(Nc1ccc(Oc2nnc(-c3ccccc3)c3ccccc23)cc1)c1ccccc1	-4	7	1	8	0	.	.
CC[C@]12c3[nH]c4ccc(OC)cc4c3CCN1C(=O)C(CC(=O)NCC13CC4CC(CC(C4)C1)C3)C[C@@H]2C(=O)N1CCN(C(=O)c2ccco2)CC1 (stereo not given in full)	.	8	.	1	0	.	.
CC(NC(C)c1ccccc1Cl)C(=O)Nc1cccc(S(=O)(=O)N2CCCCC2)c1 (stereo not given)	3	20	11*	-8	0	16	10*
Cc1cc(C(=O)N/N=C/C=C/c2ccccc2)n[nH]1	-7	-2	-9	-429	0	.	.
CCc1ccccc1NC(=O)CCNS(=O)(=O)c1cc(Br)cnc1N	-34	-3	-9	-1	0	.	.
Cc1c(C(=O)N2CC3(CC(c4cccc(NC(=O)CC(c5ccccc5)c5ccccc5)c4)=NO3)C[C@@H]2C(N)=O)cc([N+](=O)[O-])cc1[N+](=O)[O-] (stereo not given in full)	19	37	11*	8	0	34*	19*
CS(=O)(=O)N(Cc1ccco1)CC(O)Cn1c2ccccc2c2ccccc21 (stereo not given)	9	11	9.9*	-16	0	4	5
Cc1ccc(NC(=S)N/N=C/c2ccc([N+](=O)[O-])s2)cc1	-3	1	11*	23*	0	33*	19*
CC(Sc1nnc(C2CC2)n1C)C(=O)Nc1ccc2c(c1)CCC2 (stereo not given)	5	-4	0	0	0	.	.
N#CCCn1nc(-c2ccc(Br)cc2)cc1Nc1ccccc1NC(=O)C(F)(F)F	13	30	5	4	0	.	.
CSc1ccc(-c2nnn(Cc3ccc(Br)cc3)n2)cc1	-4	24	-6	1	1	.	.
SMILES	ADAM10 inh	FAS TE block	ADAM17 inh	NR3A LBD binder	aDG glyco up	ADAM10 ctr	ADAM17 confirm
Cc1nn(CCc2nn[nH]n2)c2nc(-c3ccccc3)cc(C(F)(F)F)c12	-429	-2	-137	-1	0	.	.
COc1ccc(NC(=O)N(C)C[C@H]2Oc3ccc(NC(=O)Nc4ccc(C(F)(F)F)cc4)cc3C(=O)N([C@H](C)CO)C[C@@H]2C)cc1	14	2	8.7*	7	1	36*	18*
NS(=O)(=O)c1ccc(N/N=C/c2cn(-c3ccccc3)nc2-c2ccccc2)c([N+](=O)[O-])c1	-2	8	-2	7	0	.	.
C[C@H]1CN([C@@H](C)CO)C(=O)c2cc(NC(=O)Cc3ccccc3)ccc2O[C@H]1CN(C)Cc1ccccc1	-3	-11	0	-1	0	.	.
Cc1cccc(C)c1-n1nnnc1C(c1ccccc1)N1CCN(C/C=C/c2ccccc2)CC1 (stereo not given)	14	22	9.4*	.	0	10	10*
CC(=O)c1ccc(NC(=O)CN2c3cccc4cccc(c34)S2(=O)=O)cc1	-255	5	-69	-1	0	.	.
O=C(NNC(=S)NCc1ccccc1)c1cccc([N+](=O)[O-])c1	16	23	13*	-7	0	12	8
CCOC(=O)C1=C(C)Nc2ccccc2N/C1=N\S(=O)(=O)c1ccc(Cl)cc1	0	-6	12*	-2	0	4	5
CC(C)[C@H]1COCCS(=O)(=O)N1Cc1ccccc1-c1cccc2c1oc1ccccc12	19	39	11*	2	0	9	7
COc1ccc(COC(=O)c2ccc(S(=O)(=O)N3CCC(C)CC3)cc2)cc1	-11	9	-3	0	0	.	.
CCN1C(=O)C(CC(=O)Nc2ccc(OC)cc2)N(CCc2ccc(OC)cc2)C1=S (stereo not given)	18	17	11*	-1	0	32*	15*
CCCc1c(C(=O)N/N=C/c2ccc(OCc3ccccc3)cc2)nnn1-c1nonc1N	6	-4	2	.	0	.	.
Cc1nn(CCCC(=O)Nc2cc(Oc3ccccc3)cc([N+](=O)[O-])c2)c(C)c1[N+](=O)[O-]	17	42	12*	9	1	39*	20*
CCOc1ccc(NC(=O)CN(C)CC(=O)Nc2cc(Cl)ccc2C#N)cc1OCC	12	0	9.0*	2	0	1	1
Cc1ccccc1N(C(=O)Cn1nnc(-c2ccc(F)cc2)n1)C(C(=O)NC(C)(C)C)c1ccncc1 (stereo not given)	-1	4	-2	-1	2	.	.
COc1ccc(CCN(C)c2ccc(S(=O)(=O)N3CCCC3)cn2)cc1OC	-4	3	-4	1	0	.	.

Screening results as filed in PubChem.
